22 molecules from PubChem BioAssay (Tox21) can be followed below.

Values without a mark were called inactive. Inconclusive results are not listed. Activity calls are given as the source filed them. Unless noted, the call rests on the fitted dose curve; in most records, active means well fitted curve in the direction sought with a large enough effect in the repeat runs; inconclusive means weak or mixed curves; inactive means no such curve, though single readings can be large; an effect the other way counts as inactive or inconclusive.

Assay [1] is described as follows: qHTS assay for small molecules that induce genotoxicity in human embryonic kidney cells expressing luciferase-tagged ATAD5 (AID 651632). Further: nearly all actives have a fitted effect of over 15% in size. Further: potency means the concentration at half of the fitted maximal effect. The gist of the method:
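DMSO vehicle served as the control. HEK293T reporter cells, 16 hr at 37C, then 30 min Amplite at room temperature; ATAD5 induction is measured as luciferase activity.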
For orientation: In qHTS, concentration-response curves come from the screen itself.

Assay [2] can be described thus: qHTS assay for small molecule agonists of the p53 signaling pathway - cell viability (AID 651633; calls by dose curve; further: nearly all actives have a fitted effect of over 30% in size; further: potency means the concentration at half of the fitted maximal effect). Summed up:
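Viability counter-read: CellTiter-Glo luminescence (30 min, room temperature) in the same p53RE-bla plates. These plates had been exposed to compounds for 16 h at 37 C.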

Assay [3] can be described thus: qHTS assay for small molecules that induce genotoxicity in human embryonic kidney cells expressing luciferase-tagged ATAD5 - cell viability (AID 651634; calls by dose curve; further: nearly all actives have a fitted effect of over 25% in size; further: potency means the concentration at half of the fitted maximal effect). Summed up:
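Here HEK293T cells with the ATAD5 luciferase reporter are incubated with test compounds for 15.5 hr, and cytotoxicity is then gauged by measuring protease activity in live cells using fluorescence.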

Assay [4] can be described thus: qHTS assay for small molecule disruptors of the mitochondrial membrane potential - cell viability (AID 720634; calls by dose curve; further: nearly all actives have a fitted effect of over 20% in size; further: potency means the concentration at half of the fitted maximal effect). The gist of the method:
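Viability of HepG2 cells is scored from ATP content by luminescence; cells are exposed to compound for 1 hr at 37 C and 5% CO2, then dosed with m-MPI dye before the CellTiter-Glo reagent.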

Assay [5] in a line: qHTS assay for small molecule disruptors of the mitochondrial membrane potential (AID 720635). Further: potency means the concentration at half of the fitted maximal effect. Summed up: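 Mitochondrial membrane potential tracked with Mito-MPS dye, red aggregates (ex 540/em 590 nm) against green monomers (ex 490/em 535 nm). Compound treatment 1 hr at 37C, dye 30 min in HepG2.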
Assay [6] in a line: qHTS assay to test for compound auto fluorescence at 590 nm (red) in HepG2 cells (AID 720674). Further: on the % scale 0 is the no-effect control and ±100 the full control effect. Summed up:
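1 hr compound incubation on HepG2 cells, 37 C, 5% CO2; plate read ex 540 nm / em 590 nm; intensities reported as Rose Bengal sodium equivalents.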

Assay [7] is described as follows: qHTS assay to test for compound auto fluorescence at 535 nm (green) in HepG2 cells (AID 720675). Further: on the % scale 0 is the no-effect control and ±100 the full control effect.
The nature of assay [8]: qHTS assay to test for compound auto fluorescence at 460 nm (blue) in HEK293 cells (AID 720678). Further: on the % scale 0 is the no-effect control and ±100 the full control effect. Summed up:
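HEK293 cells (2,000 per well, medium with 10% dialyzed FBS) attached for 4-5 hr at 37C, then received compound and stood overnight at 37C, 5% CO2. Blue fluorescence was read at Ex/Em 405/460 nm and expressed relative to triamterene.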

Assay [9] in a line: qHTS assay to test for compound auto fluorescence at 590 nm (red) in HEK293 cells (AID 720679). Further: on the % scale 0 is the no-effect control and ±100 the full control effect. Summed up: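 HEK293 cells (2,000/well, medium with 10% dialyzed FBS) attached for 4-5 hr at 37C, received 23 nL compound and were incubated overnight at 37C, 5% CO2. Red fluorescence was then read at 540/590nm Ex/Em, referenced to Rose Bengal sodium.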
The nature of assay [10]: qHTS assay for small molecule agonists of the p53 signaling pathway (AID 651631; calls by dose curve; further: potency means the concentration at half of the fitted maximal effect; nearly all actives have a fitted effect of over 15% in size). The gist of the method:
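We treat p53RE-bla HCT-116 cells with compounds for 16 h at 37 °C, add LiveBLAzer B/G FRET substrate for 2 h at room temperature, and measure fluorescence intensity.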

Turning to `c1ccc2c(c1)CCc1ccccc1N2`, the Potency entry in [1], in assay [2], in assay [3] and in [8] was “inactive” in each case. For the same molecule, the Potency is 54.8 µM (active) in [4] and 19.4 µM (active) in [5]. In addition, the molecule was called inactive in assay [6], in [7] and in assay [9].
Regarding `Cc1c(C)c2c(c(C)c1OC(=O)CCC(=O)OCCO)CC[C@@](C)(CCC[C@H](C)CCC[C@H](C)CCCC(C)C)O2`, the Potency result in assay [1], in assay [4], in assay [5] and in assay [8] was “inactive” in each case. Besides, the Potency is 21.1 µM (active) in [2] and 23.7 µM (active) in assay [3]. Besides, the call in assay [6], in [7] and in assay [9] was inactive.
Regarding `C=CC(C)(CCC=C(C)C)OC(=O)CC(C)C` (stereo not given), the Potency entry in [1], in assay [2], in assay [3], in assay [4], in assay [5] and in assay [8] was “inactive” in each case. The result in [6], in [7] and in assay [9] was inactive.
Consider `Nc1cccc2c1CN(C1CCC(=O)NC1=O)C2=O` (stereo not given), for which the Potency entry in assay [1], in assay [2], in assay [3], in assay [4], in [5] and in assay [8] was “inactive” each time. Moreover, the result in [6], in assay [7] and in assay [9] was inactive.
As to `OCCOCC#CCOCCO`, the Potency result in assay [1], in assay [2], in assay [3], in assay [4] and in assay [8] was “inactive” each time. Also, the result in assay [6], in assay [7] and in assay [9] was inactive.
Regarding `CN1C(C(=O)Nc2ccccn2)=C(O)c2sccc2S1(=O)=O`, the Potency result in [1], in assay [2], in assay [3] and in [4] was “inactive” each time. Moreover, the Potency in assay [5] is 7.17 µM (active). Besides, the fluorescence, relative to Rose Bengal in assay [6] is -0.263% [at 18.6 µM]. Further, the fluorescence, % of fluorescein control in [7] was 0.0319% [at 18.6 µM]. Also, the fluorescence, % of triamterene in assay [8] is 0.367% [at 18.6 µM]. For the same molecule, in assay [9], the fluorescence, % of fluorescent control was 0.192% [at 18.6 µM].
Regarding `CC(=O)OCC(=O)NCCCOc1cccc(CN2CCCCC2)c1`, the Potency result in [1], in assay [2], in assay [3], in [4], in assay [5] and in assay [8] was “inactive” throughout. For the same molecule, the outcome in assay [6], in assay [7] and in [9] was inactive.
For `Oc1cc2c(cc1O)[C@H]1c3ccc(O)c(O)c3OC[C@@]1(O)C2`, the Potency entry in assay [1], in assay [2], in assay [4] and in [8] was “inactive” throughout. For the same molecule, in assay [3], the Potency was 69.4 µM (active). The result in assay [6], in assay [7] and in assay [9] was inactive.
As for `O=C(OCC(O)CO)c1ccccc1Nc1ccnc2cc(Cl)ccc12` (stereo not given), the Potency entry in [1], in [2], in assay [3] and in [4] was “inactive” in each case. Moreover, the fluorescence, relative to Rose Bengal in assay [6] was 0.0018% [at 18.6 µM]. The fluorescence, % of fluorescein control in [7] was 0.0219% [at 18.6 µM]. Further, the fluorescence, % of triamterene in [8] was 0.52% [at 18.6 µM]. In addition, the fluorescence, % of fluorescent control in [9] was -0.0042% [at 18.6 µM].
In the case of `CCC(C)COC(C)=O` (stereo not given), the Potency entry in assay [1], in assay [2], in [3], in assay [4] and in assay [5] was “inactive” in each case. For the same molecule, the molecule was called inactive in [6], in [7] and in assay [9].
Consider `Nc1ccc(N=Nc2ccccc2)c(N)c1`, for which the Potency in [1] was 2.12 µM (active); in [3], 67.1 µM (active); in assay [4], 47.5 µM (active); in assay [5], 4.75 µM (active). The Potency result in assay [2] and in assay [8] was “inactive” throughout. For the same molecule, the result in assay [6], in assay [7] and in [9] was inactive.
For `CCCCCCCC/C=C\CCCCCCCCO`, the Potency entry in assay [1], in assay [2], in [3], in assay [4], in [5] and in assay [8] was “inactive” each time. Also, the outcome in assay [7] and in assay [9] was inactive.
For the molecule `C=CC(=O)OCC1CC2CC1C1CCC(COC(=O)C=C)C21` (stereo not given), in [10], the Potency is 54.5 µM (active). Further, the Potency entry in [4] and in assay [8] was “inactive” throughout. Besides, the call in assay [6], in assay [7] and in assay [9] was inactive.
With `C1COC1`, the Potency entry in assay [1], in assay [2], in [3], in assay [4], in assay [5] and in assay [8] was “inactive” throughout. In addition, the molecule was classed as inactive in assay [6], in assay [7] and in assay [9].
With `CC1CC(OC(=O)C(O)c2ccccc2)CC(C)(C)N1C` (stereo not given), the Potency entry in assay [1], in assay [2], in [3], in assay [4] and in [8] was “inactive” each time. In addition, the result in assay [6], in assay [7] and in assay [9] was inactive.
For the molecule `O=C1c2ccccc2C(=O)N1CCc1noc(-c2ccc(CN3CCCCCC3)s2)n1`, the Potency result in assay [1], in assay [2], in assay [3], in [4] and in [8] was “inactive” throughout. The call in assay [6], in [7] and in assay [9] was inactive.
Regarding `CCC(C)(C)OC`, the Potency result in [1], in assay [2], in assay [3], in assay [4], in [5] and in assay [8] was “inactive” each time. The molecule was called inactive in [6], in [7] and in assay [9].
Take `N#CCCN(CCO)CCO`: the Potency result in assay [1], in assay [2], in assay [3], in [4], in assay [5] and in assay [8] was “inactive” throughout. Moreover, the molecule was called inactive in assay [6], in assay [7] and in [9].
Consider `C[C@@]12CCC[C@H]1[C@@H]1CC[C@H]3C[C@@H](O)CC[C@]3(C)[C@H]1CC2`, for which the Potency entry in assay [1], in assay [2], in [3], in [4] and in [5] was “inactive” throughout. Besides, the molecule was called inactive in assay [6], in [7] and in assay [9].
On to `COc1ncnc(NS(=O)(=O)c2ccc(N)cc2)c1OC`, for which the Potency entry in assay [1], in assay [2], in assay [3], in [4], in assay [5] and in assay [8] was “inactive” throughout. Also, the result in assay [6], in [7] and in assay [9] was inactive.
For `CCCCCC#CC(=O)OC`, the Potency entry in assay [1], in assay [2], in assay [3], in assay [4] and in [5] was “inactive” in each case. Moreover, the molecule was classed as inactive in [6], in assay [7] and in [9].
For `CC(C)c1nc(CN(C)C(=O)N[C@H](C(=O)N[C@@H](Cc2ccccc2)C[C@H](O)[C@H](Cc2ccccc2)NC(=O)OCc2cncs2)C(C)C)cs1`, the Potency result in assay [1], in assay [2], in assay [3], in assay [4] and in [8] was “inactive” throughout. In addition, the molecule was classed as inactive in [6], in assay [7] and in assay [9].
